# A selection: hits, their analogues and other compounds. The true share with any hit is near 1.7%.
# Rin1-Abl PPI inh = inhibitors of Rin1-Abl protein binding, primary screen, biochemical, TR-FRET | inhibition, % at 7.35 µM | Tyrosine-protein kinase ABL1 (Homo sapiens) + Ras and Rab interactor 1 (Homo sapiens), … | AID 588664, 2011 | 360,000 compounds, 0.4% hits; in the data active = inhibition above about 5%, passing the limit was not always enough
# Hck Nef HTS = inhibitors of Nef-activated human Hck kinase, primary screen, biochemical, Z-Lyte FRET, 384-well, Hck-YEEI; 220,000 compounds, 0.68% hits; inhibition, % at 20 µM; AID 463187, 2010; Recombinant Hck-YEEI plus Nef, Z-Lyte FRET kinase assay;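 active = Hck-Nef kinase inhibition above about 50%, limit read from the data; inactive = inhibition below that limit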;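 also: 0% = DMSO with Hck plus Nef and 100% = Hck alone without Nef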
# PREPL inhibitor = PREPL enzyme inhibitors, primary screen, biochemical, fluorescence polarization. inhibition, % at 5.96 µM. AID 2751, 2010. 320,000 compounds, 0.68% hits. recombinant PREPL, fluorescence polarization activity-based probe; in the data active = inhibition above about 43%;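 also: 0% = enzyme with DMSO and 100% = wells lacking enzyme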
# LYPLA1 inh = LYPLA1 inhibitors, primary screen, counter-screen for PME1 inhibitor project, biochemical, fluorescence polarization, FP-Rh probe ABPP; recombinant LYPLA1; inhibition, % at 5.9 µM; 320,000 compounds, 0.16% hits; AID 2174, 2009;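 active = inhibition above the mean of all tested compounds plus 3 SD, set per campaign, cut at about 14% in these data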;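 also: inhibitors block serine hydrolase probe labeling of LYPLA1 so polarization falls; 0% = enzyme with DMSO and 100% = wells lacking LYPLA1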
# p97 ATPase inh = inhibitors of human p97 ATPase, primary screen, biochemical | recombinant p97 ATPase, Kinase-Glo ATP luminescence, 3 h | inhibition, % at 8 µM | 220,000 compounds, 0.42% hits; in the data active = inhibition above about 15%;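 also: 0% = DMSO vehicle and 100% = wells lacking enzyme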
# Target sequence (P55072 whole entry, looked up): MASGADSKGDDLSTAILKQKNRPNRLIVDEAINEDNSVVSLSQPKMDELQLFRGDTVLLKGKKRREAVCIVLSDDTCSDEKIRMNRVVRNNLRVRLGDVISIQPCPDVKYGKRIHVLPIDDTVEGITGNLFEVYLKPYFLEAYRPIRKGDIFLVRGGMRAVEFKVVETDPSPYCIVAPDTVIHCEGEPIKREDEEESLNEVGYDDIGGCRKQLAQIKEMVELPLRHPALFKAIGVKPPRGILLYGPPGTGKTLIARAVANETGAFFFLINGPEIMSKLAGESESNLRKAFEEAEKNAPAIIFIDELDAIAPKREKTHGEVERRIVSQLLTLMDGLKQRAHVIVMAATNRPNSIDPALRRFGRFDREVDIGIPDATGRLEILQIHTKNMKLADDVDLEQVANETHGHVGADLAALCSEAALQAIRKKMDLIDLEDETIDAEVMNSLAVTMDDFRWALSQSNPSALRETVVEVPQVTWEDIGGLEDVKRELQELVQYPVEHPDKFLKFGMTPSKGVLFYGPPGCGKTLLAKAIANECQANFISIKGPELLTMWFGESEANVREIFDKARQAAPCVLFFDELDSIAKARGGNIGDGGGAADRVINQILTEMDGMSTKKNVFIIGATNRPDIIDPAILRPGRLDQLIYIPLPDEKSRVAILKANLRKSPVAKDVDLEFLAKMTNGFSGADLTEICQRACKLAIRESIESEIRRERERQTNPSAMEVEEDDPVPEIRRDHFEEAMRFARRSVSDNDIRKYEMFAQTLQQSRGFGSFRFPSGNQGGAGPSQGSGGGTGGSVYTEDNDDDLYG
# LYPLA2 inh = LYPLA2 inhibitors, primary screen, counter-screen for PME1 inhibitor project, biochemical, fluorescence polarization, FP-Rh probe ABPP; inhibition, % at 5.9 µM; recombinant LYPLA2; 320,000 compounds, 0.38% hits; AID 2177, 2009;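 active = inhibition above the screen-wide mean plus 3 SD, limit set per campaign, cut at about 26% in these data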;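 also: 0% = LYPLA2 with DMSO and 100% = wells lacking LYPLA2 enzyme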
# Numbers without * were called inactive; nt = no result shown.
SMILES,Rin1-Abl PPI inh,Hck Nef HTS,PREPL inhibitor,LYPLA1 inh,p97 ATPase inh,LYPLA2 inh
CN(CC(=O)Nc1ccc(F)c(F)c1F)C(=O)C1COc2ccccc2O1 (stereo not given),1,nt,17,nt,nt,nt
CN(CCc1ccccc1)C1CCCN(C(=O)Cn2cccn2)C1 (stereo not given),0,nt,4,0,nt,5
Clc1ccc2oc(-c3cccnc3NCc3ccccc3)nc2c1,-6,90*,-5,-3,3,1
COC(=O)c1cc(OC)c(OC)cc1NC(=S)N1CCN(c2ccccc2)CC1,5,0,47*,-1,0,7
Cc1ccc(S(=O)(=O)N(CC(=O)Nc2ccccc2)C(=O)N2CCN(C)CC2)cc1,-1,nt,6,-1,nt,-5
Nc1cc(Cl)nc(N/N=C/c2c(O)ccc3ccccc23)n1,-1,2,43*,3,9,-3
Cc1cc(C)n2nc(SC(C)C(=O)N(C)c3ccccc3)nc2n1 (stereo not given),2,nt,3,3,nt,5
O=S(=O)(Nc1ccc(-c2nc3cccnc3s2)cc1)c1cc(F)ccc1F,-2,115*,6,6,3,0
C=CCc1cccc2cc(C(=O)Nc3ccccc3C(=O)O)c(=O)oc12,-2,31,nt,nt,22*,nt
CCCCCCc1cc2cc(C(N)=O)c(=N)oc2cc1O,nt,72*,8,-7,3,-7
COc1cc(-n2cnnn2)ccc1S(=O)(=O)N1CCOCC1,-4,7,-6,2,6,0
CN(C)c1ccc(NC(=O)CCn2c(=S)oc3ccccc32)cc1,3,16,58*,-5,7,-4
CN(c1ccccc1)S(=O)(=O)c1cccc(NC(=O)CN2C(=O)NC3(CCCCC3)C2=O)c1,4,nt,68*,-2,nt,-9
CCNc1cc2oc(=O)c(CN3CCOCC3)c(C)c2cc1C,-6,82*,11,-2,4,1
Cc1cccn2c(=O)c3cc(C(=O)NCc4ccco4)c(=N)n(C(C)C)c3nc12,-9,72*,28,-4,0,1
O=C(CSc1ccc(-c2ccccn2)nn1)Nc1cccc(F)c1,-5,nt,34,4,nt,1
CC(O)(c1cccc(F)c1)c1nc(-c2cncnc2)cs1 (stereo not given),0,nt,nt,nt,nt,nt
O=C(Cc1ccsc1)NCc1ccccc1F,-1,nt,-1,4,nt,2
Cc1ccc(S(=O)(=O)c2c(N)n(CCC(C)C)c3nc4ccccc4nc23)cc1,5,22,0,-25,2,-39
Fc1ccc(-n2cc(-c3ccccc3)c3c(NN4CCOCC4)ncnc32)cc1,1,3,24,1,13,3
CCSC(=O)N1c2ccc(OC)cc2C=CC1C#N (stereo not given),1,nt,nt,nt,nt,nt
N#CC1=C(N)C(C#N)(C#N)[C@H](c2ccoc2)[C@H]2CN(Cc3ccccc3)CC=C12,-5,23,52*,1,8,0
CCN(CC)Cc1c(O)c(Cl)cc2c3c(c(=O)oc12)CCCC3,-5,113*,3,2,-6,8
Cc1ccc2nc3nc(NCC4CCCO4)c(C(=O)NC4CCCCC4)cc3c(=O)n2c1 (stereo not given),nt,134*,12,-1,4,-2
CCn1c(SCC(=O)Nc2cc(C)on2)nc2sc3c(c2c1=O)CCCC3,-10,53*,-2,-4,-1,-7
Cc1c(C)c(C)c(S(=O)(=O)Nc2ccc3[nH]c(=O)[nH]c3c2)c(C)c1C,2,nt,-16,-3,nt,-5
CC(=O)c1ccc(S(=O)(=O)N(C)CC(=O)NCC2CCCCC2)cc1,0,nt,-4,1,nt,3
CCCc1cc(NCC2CCCO2)n2c(nc3ccccc32)c1C#N (stereo not given),0,121*,12,8,-5,4
CCN1C[C@@H]2[C@@H]3C(=O)N(C)C(=O)[C@@H]3[C@](CC)(C(=O)OC)N2C1=NCc1ccccc1,-4,nt,nt,nt,nt,nt

# Compound activity deposited in PubChem by several laboratories.
